The source of these data is PubChem BioAssay.

Test [1] in a line: yeast TOR pathway RPL19A-GFP modulators, primary screen, cell-based, S. cerevisiae, multiplex flow cytometry (AID 1862; in the data active = percent of DMSO control GFP below about 86%;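 note: lower values mimic rapamycin by blocking the RPL19A rise seen in DMSO cells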). The note with it: S. cerevisiae RPL19A-GFP strain, flow cytometry fluorescence, 3 h; at 10 µM; stronger effect = lower value.
A short description of test [2]: modulators of MEP2-GFP levels in yeast, primary screen, S. cerevisiae, multiplex flow cytometry (AID 1867;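 active = GFP response, as percent of the DMSO control, above the screen-wide mean plus 3 SD, about 139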;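 note: median GFP channel fluorescence of barcode-gated MEP2-GFP cells measured by flow cytometry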). The note with it: S. cerevisiae MEP2-GFP strain, 3 h, at 10 µM, stronger effect = higher value, 100% means same as DMSO wells.
Test [3] can be described thus: modulators of CIT2-GFP expression in yeast, primary screen, S. cerevisiae, GFP fusion, multiplex flow cytometry (AID 1870;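 active = percent response above a set limit, the screen-wide mean plus 3 SD, cut at about 130% in these data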;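 note: barcoded CIT2-GFP strain pooled with four other GFP strains with rapamycin as positive control; median GFP fluorescence per well over plate mean of DMSO wells so 100% = DMSO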). As to conditions: 3 h, at 10 µM, stronger effect = higher value.
The nature of test [4]: modulators of LAP4-GFP expression in yeast, primary screen, S. cerevisiae, multiplex flow cytometry (AID 1873;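 active = GFP signal, as percent of the solvent control, above the screen mean plus 3 SD, about 149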). The note with it: 3 h, at 10 µM, stronger effect = higher value.
The nature of test [5]: modulators of AGP1-GFP expression in yeast TOR pathway, primary screen, cell-based, multiplex flow cytometry, S. cerevisiae (AID 1887;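 active = GFP signal above the screen-wide mean plus 3 SD, that is over about 124.5% of the solvent control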;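 note: AGP1-GFP fusion strain of S. cerevisiae within a five-strain barcoded multiplex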). As to conditions: 3 h, at 10 µM, stronger effect = higher value.
Test [6] in a line: inhibitors of CD8+ T cell-vesicle binding, pilot screen, LFA-1/ICAM-1 modulator project, MLPCN validation set, flow cytometry (AID 2523;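 active = response below a set limit, under 55% cells CD8-positive and vesicle-bound, and CD8 cells' 90th-percentile brightness under 279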;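 for vesicle binding response: mean PE anti-B7-1 fluorescence of CD8+ cells relative to row control; 100% = QL9-loaded vesicles with DMSO vehicle in the same plate row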). As to conditions: 2C mouse CD8+ T cells, at 7 µM, stronger effect = lower value; double positive events: measured here: CD8+/vesicle+ event percentage.
Test [7] has as its target Integrin beta-1 (Homo sapiens) + Integrin alpha-4 (Homo sapiens) (UniProt P13612+P05556). Nature of the test: inhibition of HUTS-21 binding to VLA-4, pilot screen, VLA-4 allosteric modulator project, U937 cells, HUTS-21 mAb, flow cytometry, validation set (AID 2674;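 active = inhibition above 50%, about 3 SD of the validation set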;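 note: antibody binding induced by the VLA-4 ligand LDV present at three times its Kd; 0% = LDV ligand with antibody and no compound and 100% = antibody without LDV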). The note with it: HUTS-21 LIBS mAb binding, at 6.7 µM, stronger effect = higher value, binding induced by LDV ligand.

Test [8] is described as follows: superoxide lowering in aged yeast cells, pilot screen, validation compound set (AID 2706;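 active = superoxide response below 65% of plate, a cut near 3 SD across the whole screen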;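 note: yeast exposed to compound for one week at 30 degrees C before staining; 100% = mean of all compound wells on the same plate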). The note with it: S. cerevisiae aging, superoxide DHE fluorescence; at 10 µM; stronger effect = lower value.
Test [9] deals with Beta-adrenergic receptor kinase 1 (Homo sapiens) (UniProt P25098). Put plainly: GRK2 binders displacing RNA aptamer, biochemical, validation, human GRK2, bead flow cytometry (AID 488806;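 active = aptamer binding inhibition above 30%, about 3 SD of noise from non-fluorescent compounds; inactive = inhibition at or below 30%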). The note with it: bead-bound GRK2, FAM-aptamer displacement, at 10 µM, stronger effect = higher value.
The target in test [10] is Beta-2 adrenergic receptor (Homo sapiens) (UniProt P07550). Nature of the test: beta2AR agonists driving receptor internalization, pilot screen, cell-based, FAP fluorogen, flow cytometry, validation set (AID 504459;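 active = percent response above 42, roughly 3 SD of non-fluorescent test compounds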;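 note: agonist-driven loss of surface beta2AR via internalization measured by FAP dye flow cytometry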). The note with it: Am2.2-beta2AR cells, FAP surface receptor flow cytometry; at 10 µM; stronger effect = higher value.
The target in test [11] is AP-2 complex subunit beta (Homo sapiens) (UniProt P63010). Put plainly: inhibitors of arrestin peptide binding to AP2, pilot screen, biochemical, validation set, GST-AP2 beads, flow cytometry (AID 504541;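 active = inhibition above 54%, about 3 SD of non-fluorescent compounds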;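 note: AP2 carries R879A mutation and is captured from E. coli lysate; bead-bound FITC arrestin peptide fluorescence measuring arrestin peptide binding to AP2; 0% = DMSO wells and 100% = excess unlabeled arrestin peptide control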). As to conditions: FITC arrestin peptide, at 10 µM, stronger effect = higher value, AP2 beta2 appendage fragment, R879A mutant.
A short description of test [12]: yeast V-ATPase proton transport modulators, S. cerevisiae, pHLuorin, HTS validation (AID 504600).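 Note: plate controls were DMSO for no effect and reference compound for full effect.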 As to conditions: S. cerevisiae pHLuorin cytosolic pH, at 10 µM, stronger effect = higher value.
Test [13] concerns anti-desmoglein-3 scFv antibody binding to human DSG3. Put plainly: inhibitors of anti-DSG3 scFv binding to DSG3, pilot screen, biochemical, validation compound set, bead-based, flow cytometry (AID 588368;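 active = binding below the plate cutoff, the plate median minus 3 SD, with a reading above zero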;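 note: signal is the median channel fluorescence of bead-bound GFP antibody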). The note with it: Protein G beads, DSG3-Fc, scFv-GFP binding, at 10 µM, stronger effect = lower value.
Test [14] in a line: inhibitors of fungal efflux pumps CDR1, CDR2, MDR1, pilot screen, validation compound set, multiplex, phenotypic (AID 588506;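 active = efflux inhibition above 0.42, the validation set average plus 4 SD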;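 note: Nile Red retained in cells so higher fluorescence means more efflux inhibition; 0 = negative control wells and 1 = enniatin B 25 µM full block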). The note with it: S. cerevisiae pump-expressing triplex, Nile Red efflux flow cytometry; at 10 µM; stronger effect = higher value; the pumps come from Candida albicans.
Test [15] deals with ATP-binding cassette sub-family B member 6 (Homo sapiens) (UniProt Q9NP58). Nature of the test: ABCB6 transporter inhibitors, pilot screen, K562-ABCB6 cells, flow cytometry, validation set (AID 588550;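 active = inhibition above the screen-wide mean plus 3 SD, about 51%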;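 note: 0% = DMSO wells and 100% = benzethonium chloride 70 µM positive control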). As to conditions: K562-ABCB6 porphyrin accumulation, 1 h, at 10 µM, stronger effect = higher value.
Test [16] is described as follows: promoters of myeloid differentiation in arrested cells, primary screen, cell-based, GFP/MAC1 double positive, flow cytometry, validation set (AID 588685;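 active = differentiation response of at least 50%, scaled between solvent and reference control, from cells with both markers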;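 note: compound exposure lasts four days before antibody staining and flow analysis; 0% = DMSO wells and 100% = 5 µM fulvestrant positive control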). The note with it: ER-HoxA9 marrow cells, stronger effect = higher value, normalized: vehicle 0, fulvestrant 100.

Inconclusive results are not listed. Activity calls are given as the source filed them. Cut-off read from the data, not from the text of the source, unless noted: active = response above about 15%; inactive = the rest.

Beta-2 adrenergic receptor (Homo sapiens), sequence (P07550 whole entry, looked up): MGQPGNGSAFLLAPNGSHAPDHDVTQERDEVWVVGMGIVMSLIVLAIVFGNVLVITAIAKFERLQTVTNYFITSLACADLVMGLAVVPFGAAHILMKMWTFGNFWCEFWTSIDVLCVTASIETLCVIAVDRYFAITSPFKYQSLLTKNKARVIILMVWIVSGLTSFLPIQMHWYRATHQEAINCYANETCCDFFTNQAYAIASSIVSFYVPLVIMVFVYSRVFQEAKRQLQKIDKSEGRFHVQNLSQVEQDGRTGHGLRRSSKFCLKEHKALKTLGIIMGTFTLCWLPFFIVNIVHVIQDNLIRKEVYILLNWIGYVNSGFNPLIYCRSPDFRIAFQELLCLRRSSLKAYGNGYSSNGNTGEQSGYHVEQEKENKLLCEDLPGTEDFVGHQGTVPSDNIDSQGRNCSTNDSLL
AP-2 complex subunit beta (Homo sapiens), sequence (P63010 whole entry, looked up, the tested form may be a part, one chain of several): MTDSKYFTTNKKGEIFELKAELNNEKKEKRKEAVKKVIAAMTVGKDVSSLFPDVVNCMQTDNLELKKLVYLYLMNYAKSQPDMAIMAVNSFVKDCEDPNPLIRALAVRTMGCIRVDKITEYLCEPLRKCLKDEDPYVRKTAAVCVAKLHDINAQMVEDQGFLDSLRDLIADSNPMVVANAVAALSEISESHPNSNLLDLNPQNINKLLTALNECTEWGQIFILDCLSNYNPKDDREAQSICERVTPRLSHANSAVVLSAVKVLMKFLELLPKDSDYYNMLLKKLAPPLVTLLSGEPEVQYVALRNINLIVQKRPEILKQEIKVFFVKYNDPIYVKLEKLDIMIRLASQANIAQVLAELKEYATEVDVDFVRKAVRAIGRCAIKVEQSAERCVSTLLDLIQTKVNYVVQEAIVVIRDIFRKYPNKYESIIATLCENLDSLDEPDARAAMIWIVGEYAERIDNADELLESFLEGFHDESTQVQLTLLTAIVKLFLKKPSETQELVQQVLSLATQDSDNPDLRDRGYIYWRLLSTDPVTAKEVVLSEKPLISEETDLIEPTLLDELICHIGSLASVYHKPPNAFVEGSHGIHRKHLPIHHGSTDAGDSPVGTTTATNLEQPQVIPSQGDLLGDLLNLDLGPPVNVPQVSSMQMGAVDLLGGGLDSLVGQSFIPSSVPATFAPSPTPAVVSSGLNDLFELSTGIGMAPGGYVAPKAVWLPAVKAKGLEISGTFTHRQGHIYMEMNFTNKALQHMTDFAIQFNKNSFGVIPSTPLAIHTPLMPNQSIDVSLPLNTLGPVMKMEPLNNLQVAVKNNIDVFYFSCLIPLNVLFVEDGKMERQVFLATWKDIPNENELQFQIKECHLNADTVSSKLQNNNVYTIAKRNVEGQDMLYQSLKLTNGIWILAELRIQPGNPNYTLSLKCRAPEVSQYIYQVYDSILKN
Beta-adrenergic receptor kinase 1 (Homo sapiens), sequence (P25098 whole entry, looked up): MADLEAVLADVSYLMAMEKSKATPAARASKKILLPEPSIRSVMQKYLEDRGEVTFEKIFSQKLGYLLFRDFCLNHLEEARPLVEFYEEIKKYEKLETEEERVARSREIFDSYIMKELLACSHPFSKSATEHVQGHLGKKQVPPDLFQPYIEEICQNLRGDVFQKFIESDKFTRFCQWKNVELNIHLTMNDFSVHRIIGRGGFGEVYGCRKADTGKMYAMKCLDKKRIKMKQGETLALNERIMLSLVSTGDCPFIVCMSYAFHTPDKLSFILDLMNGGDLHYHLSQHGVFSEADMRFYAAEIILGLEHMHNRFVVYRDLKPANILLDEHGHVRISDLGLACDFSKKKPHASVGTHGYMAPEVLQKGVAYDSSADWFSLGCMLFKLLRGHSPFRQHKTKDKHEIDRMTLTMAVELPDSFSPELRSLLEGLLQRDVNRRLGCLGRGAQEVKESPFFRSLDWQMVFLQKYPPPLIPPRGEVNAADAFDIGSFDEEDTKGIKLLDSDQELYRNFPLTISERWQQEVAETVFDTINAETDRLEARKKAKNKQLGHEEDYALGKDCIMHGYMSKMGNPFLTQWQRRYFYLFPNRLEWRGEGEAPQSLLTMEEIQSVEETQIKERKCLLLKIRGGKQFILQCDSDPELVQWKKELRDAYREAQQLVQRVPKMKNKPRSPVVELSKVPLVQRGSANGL
Integrin beta-1 (Homo sapiens) + Integrin alpha-4 (Homo sapiens), sequence (P05556 whole entry, looked up): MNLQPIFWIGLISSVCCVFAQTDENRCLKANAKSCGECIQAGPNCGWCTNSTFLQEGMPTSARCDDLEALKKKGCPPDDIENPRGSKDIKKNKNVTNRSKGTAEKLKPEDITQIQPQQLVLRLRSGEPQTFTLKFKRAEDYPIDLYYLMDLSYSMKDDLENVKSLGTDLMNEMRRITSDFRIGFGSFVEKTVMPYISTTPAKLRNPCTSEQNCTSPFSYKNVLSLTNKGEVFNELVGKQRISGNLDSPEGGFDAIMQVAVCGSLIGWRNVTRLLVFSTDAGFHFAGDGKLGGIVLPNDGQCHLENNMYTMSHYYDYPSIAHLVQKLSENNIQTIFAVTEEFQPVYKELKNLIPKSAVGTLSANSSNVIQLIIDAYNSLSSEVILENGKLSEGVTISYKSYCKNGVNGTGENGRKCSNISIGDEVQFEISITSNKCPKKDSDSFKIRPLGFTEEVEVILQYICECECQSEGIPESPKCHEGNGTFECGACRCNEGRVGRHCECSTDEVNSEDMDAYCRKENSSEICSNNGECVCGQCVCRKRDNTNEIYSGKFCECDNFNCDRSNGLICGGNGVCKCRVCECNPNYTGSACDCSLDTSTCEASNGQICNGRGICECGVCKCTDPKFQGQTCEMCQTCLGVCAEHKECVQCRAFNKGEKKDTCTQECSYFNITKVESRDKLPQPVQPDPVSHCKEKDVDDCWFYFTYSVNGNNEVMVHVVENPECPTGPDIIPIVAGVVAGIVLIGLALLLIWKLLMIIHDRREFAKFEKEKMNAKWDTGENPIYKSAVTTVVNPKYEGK
Integrin beta-1 (Homo sapiens) + Integrin alpha-4 (Homo sapiens), sequence (P13612 whole entry, looked up): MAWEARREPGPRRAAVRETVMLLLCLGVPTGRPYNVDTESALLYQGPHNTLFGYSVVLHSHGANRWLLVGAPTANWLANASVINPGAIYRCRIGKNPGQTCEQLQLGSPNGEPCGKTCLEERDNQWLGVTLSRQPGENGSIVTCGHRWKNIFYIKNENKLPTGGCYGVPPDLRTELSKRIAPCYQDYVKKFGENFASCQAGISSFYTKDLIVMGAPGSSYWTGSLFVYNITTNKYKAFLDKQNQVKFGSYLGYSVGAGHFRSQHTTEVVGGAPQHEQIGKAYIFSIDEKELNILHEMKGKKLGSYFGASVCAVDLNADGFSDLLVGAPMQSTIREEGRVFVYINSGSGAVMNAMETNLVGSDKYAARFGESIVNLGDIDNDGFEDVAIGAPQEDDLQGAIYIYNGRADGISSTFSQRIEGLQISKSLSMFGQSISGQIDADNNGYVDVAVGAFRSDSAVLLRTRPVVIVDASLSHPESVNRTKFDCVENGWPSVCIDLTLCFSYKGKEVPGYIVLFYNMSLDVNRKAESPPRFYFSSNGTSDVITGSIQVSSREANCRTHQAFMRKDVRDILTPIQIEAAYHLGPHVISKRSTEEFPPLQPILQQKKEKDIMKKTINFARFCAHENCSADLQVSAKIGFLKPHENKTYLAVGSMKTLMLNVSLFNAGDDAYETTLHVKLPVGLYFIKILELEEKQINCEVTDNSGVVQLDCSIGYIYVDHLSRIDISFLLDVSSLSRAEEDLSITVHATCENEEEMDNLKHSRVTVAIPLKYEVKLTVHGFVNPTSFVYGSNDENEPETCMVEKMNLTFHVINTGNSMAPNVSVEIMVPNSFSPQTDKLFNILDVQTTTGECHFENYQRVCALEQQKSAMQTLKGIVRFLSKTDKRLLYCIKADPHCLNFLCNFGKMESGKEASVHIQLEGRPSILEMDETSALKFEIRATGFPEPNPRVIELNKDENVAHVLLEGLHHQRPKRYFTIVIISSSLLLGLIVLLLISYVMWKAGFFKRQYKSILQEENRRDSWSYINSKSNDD
ATP-binding cassette sub-family B member 6 (Homo sapiens), sequence (Q9NP58 whole entry, looked up): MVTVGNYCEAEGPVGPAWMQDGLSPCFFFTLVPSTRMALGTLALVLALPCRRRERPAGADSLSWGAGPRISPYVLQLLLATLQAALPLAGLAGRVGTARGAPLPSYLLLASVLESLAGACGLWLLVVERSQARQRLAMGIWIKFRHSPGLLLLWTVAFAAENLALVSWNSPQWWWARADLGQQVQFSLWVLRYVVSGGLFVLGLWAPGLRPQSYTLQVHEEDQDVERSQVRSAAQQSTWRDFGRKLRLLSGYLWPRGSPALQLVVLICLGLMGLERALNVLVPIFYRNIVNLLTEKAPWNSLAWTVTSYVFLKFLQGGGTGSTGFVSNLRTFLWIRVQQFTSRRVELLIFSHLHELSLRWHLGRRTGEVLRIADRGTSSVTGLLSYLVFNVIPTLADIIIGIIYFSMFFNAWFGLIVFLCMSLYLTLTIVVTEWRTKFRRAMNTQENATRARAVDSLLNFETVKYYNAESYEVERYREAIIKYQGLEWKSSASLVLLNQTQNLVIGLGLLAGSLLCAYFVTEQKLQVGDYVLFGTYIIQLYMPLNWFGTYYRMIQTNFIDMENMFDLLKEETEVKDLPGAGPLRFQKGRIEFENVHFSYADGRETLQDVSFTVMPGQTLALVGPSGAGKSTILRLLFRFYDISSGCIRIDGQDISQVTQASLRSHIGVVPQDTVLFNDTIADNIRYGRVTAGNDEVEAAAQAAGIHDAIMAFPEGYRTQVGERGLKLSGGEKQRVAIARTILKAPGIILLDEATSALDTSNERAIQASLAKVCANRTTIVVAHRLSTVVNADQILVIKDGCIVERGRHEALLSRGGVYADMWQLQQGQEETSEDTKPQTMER

In the case of `CC(=O)OCC(=O)[C@@]1(O)[C@H](C)C[C@H]2[C@@H]3CCC4=CC(=O)C=C[C@]4(C)[C@@]3(F)[C@@H](O)C[C@@]21C`, the percent of DMSO control GFP in test [1] was 97.2% (inactive). Also, the values for the GFP response vs DMSO in test [2] and in test [4] were 119% (inactive) and 80.9% (inactive), respectively. In addition, in [3], the percent response of DMSO control was 107% (inactive). In [5], the GFP response, % of DMSO was 91.7% (inactive). In [6], the double positive events is 59.3%. For the same compound, the vesicle binding response in test [6] was 192% (inactive). The inhibition in test [7] is 12.3% (inactive); in [11] it was -11.7% (inactive); in test [15], 9% (inactive). The superoxide response (% of plate) in test [8] was 108% (inactive). Besides, the aptamer binding inhibition in test [9] was -2% (inactive). Further, the response was -2.19% (inactive) in [10] and 2.51% (inactive) in test [12]. The binding (% of control) in test [13] is 99.4% (inactive). For the same compound, the efflux inhibition (fraction of control) in test [14] is -0.35 (inactive). Further, the differentiation response in [16] was -3.28% (inactive).

Consider `C/C(CCc1oc2ccc(Cl)cc2c1-c1ccc(C)o1)=N\O`, for which the percent of DMSO control GFP in [1] was 101% (inactive). Moreover, the GFP response vs DMSO in test [2] is 103% (inactive); in test [4] it was 125% (inactive). In [3], the percent response of DMSO control is 103% (inactive). In addition, the GFP response, % of DMSO in test [5] was 102% (inactive). In [6], this compound displayed a double positive events of 63.1%. In [6], the vesicle binding response is 157% (inactive). The inhibition in test [7] was -16.4% (inactive); in test [11] it was 4.9% (inactive); in test [15] it was -3% (inactive). For the same compound, the superoxide response (% of plate) in test [8] is 107% (inactive). Also, the aptamer binding inhibition in [9] is 0% (inactive). For the same compound, the response in test [10] was -13% (inactive); in [12], 6.85% (inactive). For the same compound, the binding (% of control) in test [13] is 111% (inactive). In addition, in [14], the efflux inhibition (fraction of control) was 0 (inactive). In addition, the differentiation response in [16] was 9.79% (inactive).

Consider `COC(=O)c1[nH]c2ccc(C)cc2c1NC(=O)CN1CCc2cc(OC)c(OC)cc2C1`, for which, in test [1], the percent of DMSO control GFP is 106% (inactive). For the same compound, the figures for the GFP response vs DMSO in [2] and in test [4] were 111% (inactive) and 103% (inactive), respectively. Also, the percent response of DMSO control in [3] was 117% (inactive). Further, the GFP response, % of DMSO in test [5] is 105% (inactive). Further, in [6], the double positive events was determined as 63.8%. Further, in [6], the vesicle binding response was 296% (inactive). Besides, the inhibition in [7] was -11.8% (inactive); in test [11] it was -5.24% (inactive); in test [15], 24% (inactive). Also, in [8], the superoxide response (% of plate) was 130% (inactive). Also, the aptamer binding inhibition in test [9] was 4% (inactive). The response was 10.4% (inactive) in test [10] and -3.57% (inactive) in [12]. The binding (% of control) in test [13] was 101% (inactive). In addition, the efflux inhibition (fraction of control) in [14] was 0.5 (active). The differentiation response in [16] was -10.4% (inactive).

As to `CC(=O)[C@H]1[C@H](C#N)C[C@H]2[C@@H]3CC=C4C[C@@H](O)CC[C@]4(C)[C@H]3CC[C@@]21C`, the percent of DMSO control GFP in test [1] is 92% (inactive). The GFP response vs DMSO in test [2] was 125% (inactive); in test [4] it was 85.8% (inactive). The percent response of DMSO control in [3] is 104% (inactive). In test [5], the GFP response, % of DMSO was 88% (inactive). The same compound displayed a double positive events in test [6] of 62.5%. Further, the vesicle binding response in test [6] was 112% (inactive). For the same compound, the inhibition in test [7] was 19.1% (inactive); in test [11], -10% (inactive); in [15], 6% (inactive). Moreover, the superoxide response (% of plate) in test [8] is 104% (inactive). Besides, in [9], the aptamer binding inhibition was 11% (inactive). The response is 2.41% (inactive) in test [10] and 0% (inactive) in test [12]. Besides, the binding (% of control) in [13] is 103% (inactive). Besides, the efflux inhibition (fraction of control) in test [14] is -0.28 (inactive). Also, the differentiation response in test [16] was -3.28% (inactive).
